hcDAF-12 act = H. contortus DAF-12 nuclear receptor activators, primary screen, cell-based, luminescence, HEK293, lit1-tk-luc reporter; HEK293 hcDAF-12 lit1-tk-luc reporter; 0% DMSO, 100% Δ7-dafachronic acid; activation, % at 6.8 µM; 370,000 compounds, 1.4% hits; AID 652067, 2013;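 active = activation above the mean of all tested compounds plus 3 SD, cut at about 5.5% in these data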;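 note: 100% = response to 3 µM Δ7-dafachronic acid high control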
DAX1 inh-1 = DAX1 (NR0B1) inhibitors, primary screen, cell-based, HEK293, Gal4-DAX1, luciferase luminescence; Nuclear receptor subfamily 0 group B member 1 (Homo sapiens), P51843; HEK293 Gal4-DAX1 luciferase reporter; inhibition, % at 6.75 µM; 340,000 compounds, 0.99% hits;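 active = inhibition above the mean over all tested compounds plus 3 SD, cut at about 4.2% in these data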;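 note: 0% = DAX1-transfected cells with DMSO and 100% = empty-vector control cells with DMSO; inhibition shows as a rise in luminescence from relieved DAX1 repression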
SMARCA2 act = SMARCA2 (BRM) function activators, primary screen, cell-based, luminescence, high throughput | MG213 cells, MMTV-luciferase reporter, dexamethasone, overnight | activation, % at 9.1 µM | 370,000 compounds, 1% hits | AID 652017, 2013; in the data active = activation above about 7.8%;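 note: 0% = vehicle wells and 100% = reference activator wells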
ssDAF-12 act = S. stercoralis DAF-12 nuclear receptor activators, primary screen, cell-based, luminescence, HEK293, GRIP1 co-expression, lit1-tk-luc | HEK293 ssDAF-12/GRIP1 lit1-tk-luc reporter; % of 3 µM dafachronic acid response | activation, % at 6.8 µM | 370,000 compounds, 1% hits | AID 652126, 2013;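 active = activation above the mean over all tested compounds plus 3 SD, cut at about 0.9% in these data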;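 note: 0% = DMSO-only wells and 100% = 3 µM delta7-dafachronic acid wells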
DAX1 inh-2 = DAX1 (NR0B1) inhibitors on StAR promoter, primary screen, cell-based, luminescence, SF-1 (NR5A1), full-length DAX-1 | HEK293T StAR-luciferase reporter, SF-1/DAX-1 repression relief | inhibition, % at 6.8 µM | 370,000 compounds, 1.1% hits;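 active = inhibition above the mean over all tested compounds plus 3 SD, cut at about 3.6% in these data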;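 note: 0% = DAX-1 cells with DMSO and 100% = cells lacking DAX-1 with DMSO; higher inhibition means more luminescence from relief of DAX-1 repression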
hgDAF12 agonist = H. glycines DAF-12 receptor agonists, primary screen, cell-based, luminescence, HEK293, GAL4 fusion, UAS-luciferase; Nuclear hormone receptor DAF-12 (Heterodera glycines), GAL4 fusion; activation, % at 6.8 µM; HEK293 GAL4-hgDAF12 UAS-luciferase reporter, agonist luminescence; normalized to butyrate control; AID 687014, 2013; 370,000 compounds, 1.8% hits;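 active = activation above a cutoff set at the mean of all screened compounds plus 3 SD, cut at about 10% in these data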;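 note: 0% = DMSO wells and 100% = sodium butyrate wells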
LXRb hcDAF ctr = LXR agonists, Gal4 luciferase reporter, confirmation, counter-screen for hcDAF-12 agonist project, cell-based, luminescence, HEK293, H. contortus campaign; shares compounds with hcDAF-12 act; activation, % at 6.8 µM; 3,400 tested, under 10 active; HEK293 Gal4-LXR tk-luc reporter, 24 h; normalized: DMSO 0%, positive control 100%; AID 743027, 2013;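 active = mean percent activation of the reporter above a cutoff set as the average over tested compounds plus their standard deviation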
Target sequence (P55055 whole entry, looked up, the tested form may be a part): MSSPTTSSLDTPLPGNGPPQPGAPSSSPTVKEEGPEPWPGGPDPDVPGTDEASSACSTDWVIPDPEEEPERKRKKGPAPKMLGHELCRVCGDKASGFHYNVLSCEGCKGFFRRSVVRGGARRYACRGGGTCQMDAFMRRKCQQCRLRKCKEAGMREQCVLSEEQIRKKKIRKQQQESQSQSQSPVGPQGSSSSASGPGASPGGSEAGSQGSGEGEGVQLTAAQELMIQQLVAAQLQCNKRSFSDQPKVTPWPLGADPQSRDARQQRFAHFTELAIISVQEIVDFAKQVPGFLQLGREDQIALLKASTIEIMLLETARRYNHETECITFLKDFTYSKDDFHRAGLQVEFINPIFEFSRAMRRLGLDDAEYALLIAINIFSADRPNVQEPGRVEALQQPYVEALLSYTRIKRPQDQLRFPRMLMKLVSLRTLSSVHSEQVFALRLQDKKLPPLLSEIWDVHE
hcDAF12 ag = H. contortus DAF-12 receptor agonists, confirmation, cell-based, luminescence, HEK293, lit1-tk-luc, triplicate; HEK293 hcDAF-12 lit1-tk-luc reporter; % of Δ7-dafachronic acid response; activation, % at 6.8 µM; shares compounds with hcDAF-12 act; AID 743032, 2013; 3,400 compounds, 61% hits;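 active = mean activation across triplicate tests above the threshold derived from the earlier primary screen, cut at about 5.5% in these data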;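 note: 0% = DMSO only wells and 100% = 3 µM Δ7-dafachronic acid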
* marks the source's active call; other numbers are inactive results. A selection: hits, their analogues and other compounds. The true share with any hit is near 4.8%.

Screening CC(C)(C)c1ccc(C(=O)NCC(=O)N2CCCC2)cc1 returned hcDAF-12 act 2, DAX1 inh-1 0, SMARCA2 act -1, ssDAF-12 act -1, DAX1 inh-2 1 and hgDAF12 agonist 2.
For Cc1cccc2sc(NS(=O)(=O)c3ccccc3)nc12 the results were hcDAF-12 act 12*, DAX1 inh-1 1, SMARCA2 act 1, ssDAF-12 act 0, DAX1 inh-2 0, hgDAF12 agonist 0, LXRb hcDAF ctr 0 and hcDAF12 ag 2.
`C/C(=N\NC(=O)c1c[nH]c2ccccc12)c1ccc2c(c1)OCO2` gave hcDAF-12 act 7.2*, DAX1 inh-1 -1, SMARCA2 act 4, ssDAF-12 act 0, DAX1 inh-2 1, hgDAF12 agonist 8, LXRb hcDAF ctr 0 and hcDAF12 ag 0.
`CC(=O)Nc1sc(N/N=C\c2cccc(Cl)c2)nc1-c1cccs1` gave hcDAF-12 act 8.4*, DAX1 inh-1 1, SMARCA2 act 2, ssDAF-12 act -1, DAX1 inh-2 1, hgDAF12 agonist 5, LXRb hcDAF ctr 0 and hcDAF12 ag 7.8*.
Screening O=C(NCCC(=O)N(CCc1ccccc1)Cc1ccccc1)c1ccc(Br)cc1 returned hcDAF-12 act -2, DAX1 inh-1 1, SMARCA2 act 1, ssDAF-12 act 0, DAX1 inh-2 -2 and hgDAF12 agonist -1.
O=C(CSc1nnc2ccccn12)c1ccc2c(c1)OCCO2 was read as hcDAF-12 act 6.6*, DAX1 inh-1 3, SMARCA2 act 5, ssDAF-12 act 0, DAX1 inh-2 3.8*, hgDAF12 agonist 9, LXRb hcDAF ctr 1 and hcDAF12 ag 4.
COc1ccc(C2=NN(C(=O)CN3CCCCC3)C(c3ccc(C)cc3)C2)cc1 (stereo not given) was read as hcDAF-12 act 0, DAX1 inh-1 -1, SMARCA2 act -2, ssDAF-12 act -1, DAX1 inh-2 -1 and hgDAF12 agonist 1.
Cc1cc2ccccn2c1C(=O)Nc1ccccc1 was read as hcDAF-12 act 9.7*, DAX1 inh-1 1, SMARCA2 act 5, ssDAF-12 act 1.0*, DAX1 inh-2 1, hgDAF12 agonist 4, LXRb hcDAF ctr 0 and hcDAF12 ag 9.6*.
Screening NC(=O)c1sc2nc(-c3ccco3)ccc2c1N returned hcDAF-12 act 0, DAX1 inh-1 0, SMARCA2 act 4, ssDAF-12 act -1, DAX1 inh-2 1 and hgDAF12 agonist 3.
For Cc1ccc(N(CC(=O)Nc2ccccc2-c2ccccc2)S(=O)(=O)c2ccccc2)c(C)c1 the results were hcDAF-12 act 6.6*, DAX1 inh-1 0, SMARCA2 act 0, ssDAF-12 act -2, DAX1 inh-2 0, hgDAF12 agonist 2, LXRb hcDAF ctr 0 and hcDAF12 ag 2.
Screening COc1ccc(/C=C2\C(=O)NC(=S)N2C(=O)c2ccc(C)cc2)cc1 returned hcDAF-12 act 7.4*, DAX1 inh-1 1, SMARCA2 act 1, ssDAF-12 act 0, DAX1 inh-2 2, hgDAF12 agonist 8, LXRb hcDAF ctr 0 and hcDAF12 ag 1.
Screening CCCCn1c(N)c(N(CC(C)C)C(=O)c2cc(C)nc3ccccc23)c(=O)[nH]c1=O returned hcDAF-12 act -1, DAX1 inh-1 -1, SMARCA2 act -2, ssDAF-12 act -1, DAX1 inh-2 -1 and hgDAF12 agonist 1.
`N=c1scc(-c2ccccc2)n1/N=C/c1ccco1` gave hcDAF-12 act 6.8*, DAX1 inh-1 0, SMARCA2 act 5, ssDAF-12 act 1.4*, DAX1 inh-2 2, hgDAF12 agonist 11*, LXRb hcDAF ctr 1 and hcDAF12 ag 4.
For CCOC(=O)C1=CCC(c2ccc(CC)cc2)N(S(=O)(=O)c2ccc(C)cc2)C1 (stereo not given) the results were hcDAF-12 act 0, SMARCA2 act -5, ssDAF-12 act -1, DAX1 inh-2 -2 and hgDAF12 agonist 3.
CCOc1ccc(C(C(=O)NC(C)(C)C)N(CCOC)C(=O)CCC(=O)Nc2nccs2)cc1 (stereo not given) was read as hcDAF-12 act 2, DAX1 inh-1 -1, SMARCA2 act -2, ssDAF-12 act -1, DAX1 inh-2 0 and hgDAF12 agonist -1.
`COc1ccc(-c2noc(CN(C)C(=O)c3ccoc3C)n2)cc1OC` gave hcDAF-12 act -1, DAX1 inh-1 1, SMARCA2 act -2, ssDAF-12 act -1, DAX1 inh-2 0 and hgDAF12 agonist -1.
For Fc1ccc(F)c(C2=NNC(=Nc3ccccc3F)SC2)c1 the results were hcDAF-12 act 8.6*, DAX1 inh-1 3, SMARCA2 act -5, ssDAF-12 act 2.7*, DAX1 inh-2 3, hgDAF12 agonist 13*, LXRb hcDAF ctr 1 and hcDAF12 ag 8.1*.
Screening CC(/C=C/c1ccccc1)=N\Nc1nc(-c2ccccc2)cs1 returned hcDAF-12 act 3, DAX1 inh-1 0, SMARCA2 act 2, ssDAF-12 act 0, DAX1 inh-2 0 and hgDAF12 agonist 0.
Screening CC(C)(C)C1CCc2c(sc3c2C(=O)NC(c2ccco2)N3)C1 (stereo not given) returned hcDAF-12 act 7.5*, DAX1 inh-1 1, SMARCA2 act 4, ssDAF-12 act 0, DAX1 inh-2 -1, hgDAF12 agonist 0, LXRb hcDAF ctr 0 and hcDAF12 ag 4.
`O=C1c2ccccc2NC(c2ccc(-c3cccs3)o2)N1O` (stereo not given) gave hcDAF-12 act 7.1*, DAX1 inh-1 2, SMARCA2 act 5, ssDAF-12 act 1.0*, DAX1 inh-2 2, hgDAF12 agonist 12*, LXRb hcDAF ctr 1 and hcDAF12 ag 6.0*.
Screening CCc1ccc(C(=O)CSc2nc3ccccc3c(=O)[nH]2)cc1 returned hcDAF-12 act 1, DAX1 inh-1 -3, SMARCA2 act 2, ssDAF-12 act -1, DAX1 inh-2 0 and hgDAF12 agonist 5.

Bioassay records from PubChem.
